About 83,000 compounds went through this panel and 20% of them were active in at least one assay; those are over-represented in the sample as a whole.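 Cell lines were cultured in 96-well plates, exposed to a single compound concentration, and assessed for percent growth 48 hours later.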 Active and inactive are the calls of the source. How the source made its calls: active means growth percent below 10; inactive means the rest.

In PubChem BioAssay (NCI) one finds growth data, which are given here for 37 compounds.

The subject of the first experiment is 786-0 renal. The experiment can be described thus: NCI-60 one-dose screen, 48 h (100 = growth as untreated, 0 = no growth, -100 = all killed). The note with it: 10 µM.
Regarding `CCNc1nc2c(cnn2C)c(=O)[nH]1`, the growth is 101% (inactive).

Take `O=[N+]([O-])c1cccc(N=Nc2ccc(O)cc2O)c1`: the growth is 74% (inactive).

In the case of `CC(=O)/C(Cc1ccccc1)=N/O`, the growth was 102% (inactive).

Turning to `O=[N+]([O-])c1ccccc1N=Nc1ccc(O)cc1O`, the growth is 108% (inactive).

As for `CCn1c(=O)n(C)c2c(=O)n(C)c(=O)n(C)c21`, the growth is 109% (inactive).

On to `O=P(O)(O)OCC(O)CO` (stereo not given), for which the growth is 101% (inactive).

Turning to `CCCCCCCCCCC1CO1` (stereo not given), the growth is 101% (inactive).

With `CC(=O)OCCO`, the growth was 101% (inactive).

For the compound `CC(=O)OCC(=O)[C@@]1(O)CC[C@H]2[C@@H]3CC[C@@H]4C[C@H](O)CC[C@]4(C)[C@H]3C(=O)C[C@@]21C`, the growth was 105% (inactive).

With `COc1cc2c3cc1Oc1c(OC)c(OC)cc4c1C(Cc1ccc(O)c(c1)Oc1ccc(cc1)CC3N(C)CC2)N(C)CC4` (stereo not given), the growth is 32.3% (inactive).

In the case of `COc1cccc(/C=N/NC(=S)NC2CC3CCC2C3)c1O` (stereo not given), the growth is 86.3% (inactive).

Take `O=S(=O)(Cc1ccccc1)c1ccccc1`: the growth was 101% (inactive).

On to `COc1cc2nn(-c3ccccc3N)nc2cc1OC`, for which the growth was 95.7% (inactive).

Regarding `CC1C(=O)c2ccccc2CC1C(=O)O` (stereo not given), the growth is 110% (inactive).

With `O=[N+]([O-])c1ccc(S(=O)(=O)NN=C2CCCCC2)cc1`, the growth was 103% (inactive).

On to `CC(=O)c1ccc(N=C(C#N)C2=C(O)c3ccccc3C2=O)cc1`, for which the growth is 103% (inactive).

Take `CNc1nc(NC)c2cn[nH]c2n1`: the growth was 101% (inactive).

For the compound `CC(=Nc1ccccc1)C1=C(O)C(Cc2cccc(F)c2)NC1=O` (stereo not given), the growth was 15.3% (inactive).

As for `CCOC(=O)c1ccc(NC(=S)P(=O)(c2ccccc2)c2ccccc2)cc1`, the growth is 101% (inactive).

For the compound `COCCOC(=O)c1ccc(C(C)C)cc1`, the growth is 93.8% (inactive).

Regarding `CCCC(C)OCC(=O)O` (stereo not given), the growth was 107% (inactive).

`O=c1[nH][nH]c(=O)c2cc([N+](=O)[O-])ccc12`: the growth is 106% (inactive).

Turning to `CCCCCCCCO`, the growth is 102% (inactive).

For the compound `Cn1cnc2nc(Cl)nc(Cl)c21`, the growth is 4.6% (active).

For `OCC(O)C(O)C(O)C(O)/C=N/O` (stereo not given), the growth is 96.8% (inactive).

`O=C(O)COCC(=O)O`: the growth was 110% (inactive).

On to `Cc1ccc(S(=O)(=O)O)c(C)c1`, for which the growth was 103% (inactive).

With `NC(=S)N/N=C/c1ccc(N)cc1`, the growth was 99.9% (inactive).

On to `CC1CC(O)C2C3(C)CCCC2(COC3=O)C12CCC1(CCOC1=O)O2` (stereo not given), for which the growth is 99.1% (inactive).

Consider `CCOc1ccc(Br)cc1/C=N\N=C\c1cc(Br)ccc1OCC`, for which the growth is 105% (inactive).

On to `S=C1CCCCCN1`, for which the growth was 107% (inactive).

For `CC1CCCCN1C(=S)Nc1ccc(S(=O)(=O)N2CCCCC2)cc1` (stereo not given), the growth is 92.6% (inactive).

Regarding `COc1cc(C2c3cc4c(cc3C3OC(=O)C2C3CO)OCO4)cc(OC)c1OC` (stereo not given), the growth was 14.4% (inactive).

Turning to `CCCCOC(=O)c1ccc(C(C)C)cc1`, the growth is 95.4% (inactive).

For `NCCCN`, the growth is 104% (inactive).

Turning to `O=C(O)CCCC(=O)O`, the growth is 106% (inactive).

Take `COc1ccc(-c2cc3c(nn2)-c2ccccc2C3=O)cc1`: the growth is 25.8% (inactive).

A further experiment relates to COLO 205 colon. The experiment is described as above. The note with it: 10 µM.
On to `CCNc1nc2c(cnn2C)c(=O)[nH]1`, for which the growth is 96.5% (inactive).

For `O=[N+]([O-])c1cccc(N=Nc2ccc(O)cc2O)c1`, the growth was 92.2% (inactive).

As for `O=[N+]([O-])c1ccccc1N=Nc1ccc(O)cc1O`, the growth was 102% (inactive).

Take `CCn1c(=O)n(C)c2c(=O)n(C)c(=O)n(C)c21`: the growth is 101% (inactive).

Regarding `O=P(O)(O)OCC(O)CO` (stereo not given), the growth was 110% (inactive).

Turning to `CCCCCCCCCCC1CO1` (stereo not given), the growth was 105% (inactive).

Turning to `CC(=O)OCCO`, the growth is 107% (inactive).

For the compound `CC(=O)OCC(=O)[C@@]1(O)CC[C@H]2[C@@H]3CC[C@@H]4C[C@H](O)CC[C@]4(C)[C@H]3C(=O)C[C@@]21C`, the growth is 105% (inactive).

Regarding `COc1cc2c3cc1Oc1c(OC)c(OC)cc4c1C(Cc1ccc(O)c(c1)Oc1ccc(cc1)CC3N(C)CC2)N(C)CC4` (stereo not given), the growth was -97.3% (active).

With `COc1cccc(/C=N/NC(=S)NC2CC3CCC2C3)c1O` (stereo not given), the growth was 105% (inactive).

As for `O=S(=O)(Cc1ccccc1)c1ccccc1`, the growth is 112% (inactive).

Turning to `COc1cc2nn(-c3ccccc3N)nc2cc1OC`, the growth was 119% (inactive).

As for `CC1C(=O)c2ccccc2CC1C(=O)O` (stereo not given), the growth is 105% (inactive).

As for `O=[N+]([O-])c1ccc(S(=O)(=O)NN=C2CCCCC2)cc1`, the growth is 102% (inactive).

Take `CC(=O)c1ccc(N=C(C#N)C2=C(O)c3ccccc3C2=O)cc1`: the growth was 111% (inactive).

Consider `CNc1nc(NC)c2cn[nH]c2n1`, for which the growth was 95.6% (inactive).

For the compound `CCOC(=O)c1ccc(NC(=S)P(=O)(c2ccccc2)c2ccccc2)cc1`, the growth is 115% (inactive).

On to `COCCOC(=O)c1ccc(C(C)C)cc1`, for which the growth is 104% (inactive).

As for `O=c1[nH][nH]c(=O)c2cc([N+](=O)[O-])ccc12`, the growth was 99.6% (inactive).

On to `CCCCCCCCO`, for which the growth was 114% (inactive).

`Cn1cnc2nc(Cl)nc(Cl)c21`: the growth was -29.3% (active).

Consider `OCC(O)C(O)C(O)C(O)/C=N/O` (stereo not given), for which the growth was 112% (inactive).

In the case of `O=C(O)COCC(=O)O`, the growth was 108% (inactive).

Turning to `Cc1ccc(S(=O)(=O)O)c(C)c1`, the growth is 104% (inactive).

Regarding `NC(=S)N/N=C/c1ccc(N)cc1`, the growth was 110% (inactive).

On to `CC1CC(O)C2C3(C)CCCC2(COC3=O)C12CCC1(CCOC1=O)O2` (stereo not given), for which the growth is 118% (inactive).

Take `CCOc1ccc(Br)cc1/C=N\N=C\c1cc(Br)ccc1OCC`: the growth is 119% (inactive).

In the case of `S=C1CCCCCN1`, the growth is 111% (inactive).

Take `COc1cc(C2c3cc4c(cc3C3OC(=O)C2C3CO)OCO4)cc(OC)c1OC` (stereo not given): the growth is -92.4% (active).

`CCCCOC(=O)c1ccc(C(C)C)cc1`: the growth was 110% (inactive).

On to `NCCCN`, for which the growth is 122% (inactive).

With `O=C(O)CCCC(=O)O`, the growth is 97.1% (inactive).

On to `COc1ccc(-c2cc3c(nn2)-c2ccccc2C3=O)cc1`, for which the growth was 42.3% (inactive).
